The target of experiment [1] is Leukocyte tyrosine kinase receptor (Homo sapiens) (UniProt P29376). The settings on record: at 1 µM.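 Note: each value is the mean inhibition of LTK.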
Experiment [2] addresses Tyrosine-protein kinase Lyn (Homo sapiens) (UniProt P07948). The note with it: at 0.1 µM.
For experiment [3] the target is unchanged. The note with it: at 1 µM.
The target is the same in experiment [4]. The note with it: at 0.1 µM. This is another data set of the same source.
Experiment [5] has the same target. The settings on record: at 1 µM. This is another data set of the same source.
Experiment [6] concerns the target T1, Tyrosine-protein kinase Mer (Homo sapiens) (UniProt Q12866).
T1 sequence (whole entry): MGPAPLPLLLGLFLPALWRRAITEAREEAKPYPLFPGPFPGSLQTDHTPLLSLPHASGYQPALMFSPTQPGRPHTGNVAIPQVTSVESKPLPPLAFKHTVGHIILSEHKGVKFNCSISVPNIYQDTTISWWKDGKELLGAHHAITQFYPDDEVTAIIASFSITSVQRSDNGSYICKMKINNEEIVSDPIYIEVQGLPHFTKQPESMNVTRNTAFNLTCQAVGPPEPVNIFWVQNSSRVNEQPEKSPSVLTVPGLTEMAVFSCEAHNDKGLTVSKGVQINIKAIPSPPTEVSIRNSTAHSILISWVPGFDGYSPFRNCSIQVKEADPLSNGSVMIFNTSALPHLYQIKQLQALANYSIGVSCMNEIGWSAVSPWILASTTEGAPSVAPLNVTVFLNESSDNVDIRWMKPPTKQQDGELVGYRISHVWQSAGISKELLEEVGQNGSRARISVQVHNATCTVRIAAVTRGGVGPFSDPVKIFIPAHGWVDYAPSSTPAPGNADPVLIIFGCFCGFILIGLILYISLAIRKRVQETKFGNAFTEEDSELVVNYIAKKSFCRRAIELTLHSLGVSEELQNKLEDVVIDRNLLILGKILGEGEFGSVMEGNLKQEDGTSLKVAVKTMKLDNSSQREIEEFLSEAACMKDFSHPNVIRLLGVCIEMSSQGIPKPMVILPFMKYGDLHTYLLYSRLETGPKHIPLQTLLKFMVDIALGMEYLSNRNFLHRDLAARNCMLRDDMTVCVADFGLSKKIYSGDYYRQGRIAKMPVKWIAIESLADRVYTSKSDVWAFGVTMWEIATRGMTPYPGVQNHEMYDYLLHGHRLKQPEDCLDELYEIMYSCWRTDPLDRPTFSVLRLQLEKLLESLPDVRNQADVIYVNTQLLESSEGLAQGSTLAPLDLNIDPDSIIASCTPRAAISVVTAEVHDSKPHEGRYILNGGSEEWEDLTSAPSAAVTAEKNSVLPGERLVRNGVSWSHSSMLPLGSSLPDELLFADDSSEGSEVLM
The note with it: at 0.1 µM.

For experiment [7], the target named is T1, Tyrosine-protein kinase Mer (Homo sapiens). The note with it: at 1 µM.
Experiment [8] addresses Hepatocyte growth factor receptor (Homo sapiens) (UniProt P08581). The note with it: at 0.1 µM.
For experiment [9] the target is unchanged. The note with it: at 1 µM.
The target in experiment [10] is T2, Muscle, skeletal receptor tyrosine-protein kinase (Homo sapiens) (UniProt O15146).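 Note: values are mean inhibition of MuSK from the GSK PKIS kinase screening panel.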
T2 sequence (whole entry): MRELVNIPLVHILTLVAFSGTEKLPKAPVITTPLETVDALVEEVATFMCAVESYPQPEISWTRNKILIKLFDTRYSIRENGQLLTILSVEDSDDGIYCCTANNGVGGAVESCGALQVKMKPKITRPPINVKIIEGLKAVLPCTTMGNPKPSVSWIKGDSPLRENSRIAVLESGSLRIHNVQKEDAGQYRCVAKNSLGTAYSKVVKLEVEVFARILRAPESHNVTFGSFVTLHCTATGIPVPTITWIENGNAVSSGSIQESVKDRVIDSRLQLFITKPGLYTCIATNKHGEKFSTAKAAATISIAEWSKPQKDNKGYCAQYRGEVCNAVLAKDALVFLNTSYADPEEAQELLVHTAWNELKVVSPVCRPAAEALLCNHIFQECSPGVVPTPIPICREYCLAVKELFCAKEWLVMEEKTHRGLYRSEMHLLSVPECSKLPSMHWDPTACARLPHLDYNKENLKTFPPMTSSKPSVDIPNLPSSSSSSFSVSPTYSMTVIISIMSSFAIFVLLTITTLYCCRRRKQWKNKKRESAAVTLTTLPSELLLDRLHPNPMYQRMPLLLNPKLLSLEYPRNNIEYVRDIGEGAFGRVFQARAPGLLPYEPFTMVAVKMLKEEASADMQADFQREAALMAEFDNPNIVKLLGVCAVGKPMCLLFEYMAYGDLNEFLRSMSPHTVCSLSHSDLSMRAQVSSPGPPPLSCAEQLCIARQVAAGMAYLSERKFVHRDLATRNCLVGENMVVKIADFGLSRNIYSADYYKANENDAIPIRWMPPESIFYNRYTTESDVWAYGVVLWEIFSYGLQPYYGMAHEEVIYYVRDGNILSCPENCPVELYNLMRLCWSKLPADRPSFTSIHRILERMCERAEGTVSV
The note with it: at 0.1 µM.

Chain of Tyrosine-protein kinase Lyn (Homo sapiens) (P07948 2-512 limits assumed): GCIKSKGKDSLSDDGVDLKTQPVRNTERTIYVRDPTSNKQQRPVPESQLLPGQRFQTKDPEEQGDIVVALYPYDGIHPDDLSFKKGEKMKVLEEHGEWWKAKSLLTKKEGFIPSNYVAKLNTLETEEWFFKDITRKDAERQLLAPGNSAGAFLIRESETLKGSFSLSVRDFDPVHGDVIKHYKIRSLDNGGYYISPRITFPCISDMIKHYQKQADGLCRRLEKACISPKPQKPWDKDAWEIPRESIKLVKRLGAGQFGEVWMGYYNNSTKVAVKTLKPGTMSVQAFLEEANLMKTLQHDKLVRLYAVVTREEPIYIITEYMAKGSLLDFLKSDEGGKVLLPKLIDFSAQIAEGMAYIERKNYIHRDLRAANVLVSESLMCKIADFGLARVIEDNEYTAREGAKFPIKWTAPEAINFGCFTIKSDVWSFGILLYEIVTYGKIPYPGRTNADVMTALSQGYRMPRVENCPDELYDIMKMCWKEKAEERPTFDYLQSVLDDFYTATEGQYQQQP
Chain of Leukocyte tyrosine kinase receptor (Homo sapiens) (P29376 whole entry): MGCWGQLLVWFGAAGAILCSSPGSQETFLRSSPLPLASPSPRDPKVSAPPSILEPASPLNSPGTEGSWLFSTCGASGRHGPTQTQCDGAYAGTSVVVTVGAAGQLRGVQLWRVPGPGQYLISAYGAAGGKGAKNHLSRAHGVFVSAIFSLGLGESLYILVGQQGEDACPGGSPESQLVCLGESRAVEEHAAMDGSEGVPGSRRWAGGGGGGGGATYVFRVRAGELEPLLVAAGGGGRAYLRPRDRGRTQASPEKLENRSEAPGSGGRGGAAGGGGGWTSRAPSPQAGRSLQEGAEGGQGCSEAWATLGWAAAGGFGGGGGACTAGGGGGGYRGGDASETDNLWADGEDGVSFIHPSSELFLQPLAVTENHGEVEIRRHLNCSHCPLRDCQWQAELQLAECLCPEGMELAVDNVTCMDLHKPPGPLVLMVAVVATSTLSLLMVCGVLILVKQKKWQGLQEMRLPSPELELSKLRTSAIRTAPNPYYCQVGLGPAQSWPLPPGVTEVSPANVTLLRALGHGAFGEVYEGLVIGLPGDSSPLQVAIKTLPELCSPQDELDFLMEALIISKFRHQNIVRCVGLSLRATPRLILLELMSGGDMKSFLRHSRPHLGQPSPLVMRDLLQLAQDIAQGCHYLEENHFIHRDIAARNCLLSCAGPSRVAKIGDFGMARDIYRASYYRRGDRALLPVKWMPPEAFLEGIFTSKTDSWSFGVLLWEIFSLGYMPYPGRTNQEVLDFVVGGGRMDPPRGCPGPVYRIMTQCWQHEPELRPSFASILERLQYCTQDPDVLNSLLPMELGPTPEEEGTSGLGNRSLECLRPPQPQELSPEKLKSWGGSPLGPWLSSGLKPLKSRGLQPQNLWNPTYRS
Chain of Hepatocyte growth factor receptor (Homo sapiens) (P08581 whole entry): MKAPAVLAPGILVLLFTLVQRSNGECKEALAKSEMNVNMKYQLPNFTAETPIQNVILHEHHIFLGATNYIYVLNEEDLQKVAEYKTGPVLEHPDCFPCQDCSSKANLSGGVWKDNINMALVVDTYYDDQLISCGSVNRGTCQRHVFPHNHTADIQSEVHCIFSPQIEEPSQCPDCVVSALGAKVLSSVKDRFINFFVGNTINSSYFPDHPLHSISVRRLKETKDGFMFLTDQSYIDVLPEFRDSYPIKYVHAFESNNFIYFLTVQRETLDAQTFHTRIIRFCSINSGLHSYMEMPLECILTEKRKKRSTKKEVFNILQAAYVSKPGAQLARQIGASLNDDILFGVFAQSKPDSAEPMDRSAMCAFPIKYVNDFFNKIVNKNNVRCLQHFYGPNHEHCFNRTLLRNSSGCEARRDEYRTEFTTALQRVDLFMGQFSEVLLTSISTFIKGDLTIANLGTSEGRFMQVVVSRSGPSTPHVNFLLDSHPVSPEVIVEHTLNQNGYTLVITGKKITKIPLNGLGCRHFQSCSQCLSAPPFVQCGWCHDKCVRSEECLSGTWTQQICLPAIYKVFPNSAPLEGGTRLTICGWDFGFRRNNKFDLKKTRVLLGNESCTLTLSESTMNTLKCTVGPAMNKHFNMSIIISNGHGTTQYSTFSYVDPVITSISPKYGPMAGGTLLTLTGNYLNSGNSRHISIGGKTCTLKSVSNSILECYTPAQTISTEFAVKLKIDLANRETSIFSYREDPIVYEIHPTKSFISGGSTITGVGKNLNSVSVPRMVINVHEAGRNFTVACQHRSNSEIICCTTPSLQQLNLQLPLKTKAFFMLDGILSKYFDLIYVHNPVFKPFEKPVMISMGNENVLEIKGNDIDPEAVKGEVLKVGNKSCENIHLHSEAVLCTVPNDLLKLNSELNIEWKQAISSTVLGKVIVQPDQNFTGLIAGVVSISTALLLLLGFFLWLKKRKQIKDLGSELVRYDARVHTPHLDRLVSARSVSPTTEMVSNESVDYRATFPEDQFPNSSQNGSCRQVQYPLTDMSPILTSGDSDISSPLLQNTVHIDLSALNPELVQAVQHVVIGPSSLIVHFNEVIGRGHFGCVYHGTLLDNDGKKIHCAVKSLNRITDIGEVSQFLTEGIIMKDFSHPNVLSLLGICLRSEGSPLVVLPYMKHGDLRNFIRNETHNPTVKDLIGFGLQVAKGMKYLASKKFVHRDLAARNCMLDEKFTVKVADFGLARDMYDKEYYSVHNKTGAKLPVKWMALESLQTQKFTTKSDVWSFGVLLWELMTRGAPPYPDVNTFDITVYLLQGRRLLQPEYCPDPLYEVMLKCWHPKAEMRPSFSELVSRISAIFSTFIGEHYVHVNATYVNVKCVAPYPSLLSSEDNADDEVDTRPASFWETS

A word on the inhibition: it is the relative decrease from the control value, in per cent. For `C[C@@H](Oc1cc(-n2cnc3ccc(OCC4CCN(C)CC4)cc32)sc1C(N)=O)c1ccccc1C(F)(F)F`, the inhibition in [1] was 3.18%; in experiment [2], 1.14%; in [3] it was 18.9%; in experiment [4], 1.52%; in experiment [5], 16.5%; in [6], -0.95%. The inhibition in experiment [7] came out at 6.99%; in [8], 2.85%; in experiment [9], 9.84%; in [10], 41.3%.

For `Cc1ccc2c(-c3ccnc(Nc4ccc5c(c4)OCCO5)n3)c(-c3ccc(C(F)(F)F)cc3)nn2n1`, the inhibition is 1.95% in experiment [1]; 2.2% in [2]; 6.17% in [3]; 1.57% in experiment [4]; 4.82% in [5]; -0.17% in [6]. In addition, the inhibition was 0.27% in experiment [7], 6.93% in experiment [8], 1.74% in experiment [9] and -0.62% in experiment [10].

`Cc1ccc(NC(=O)CC2CC2)cc1-c1ccc(C(=O)NCC2CC2)cc1`: the inhibition in experiment [1] came out at 4.25%; in experiment [2], 6.32%; in experiment [3], 7.19%; in [4], 4.03%; in [5], 6.24%; in experiment [6] it was 0.96%. Besides, the inhibition in [7] is 1.85%; in [8] it was 7.51%; in [9], 9%; in experiment [10], 2.1%.

For `FC(F)(F)c1ccc(-c2nn3ncccc3c2-c2ccnc(Nc3ccc4c(c3)OCCO4)n2)cc1`, the inhibition in experiment [1] stood at 3.42%; in experiment [2], 6.84%; in experiment [3] it was 37.1%; in experiment [4] it was 4.96%; in [5] it was 30.8%; in [6], 7.37%. For the same molecule, the inhibition came to 8.55% in experiment [7], 5.94% in experiment [8], 12.1% in [9] and 7.57% in [10].

Turning to `Cc1ccc2c(-c3ccnc(Nc4cccc(C(F)(F)F)c4)n3)c(-c3ccccc3)nn2n1`, the inhibition in experiment [1] is 2.99%; in experiment [2], 12.6%; in experiment [3], 53%; in [4] it was 8.81%; in [5], 47.8%; in experiment [6] it was 4.49%. Moreover, the inhibition in experiment [7] came to 20%; in experiment [8], 13.9%; in experiment [9] it was 10.4%; in [10], 4.93%.

Regarding `O=C1Nc2ccc(-c3cccnc3)cc2C1=Cc1cc(Br)c(O)c(Br)c1`, the inhibition worked out at 23% in experiment [1]; 2.95% in experiment [2]; 11.1% in [3]; 1.54% in experiment [4]; 9.06% in [5]; 1.25% in experiment [6]. Moreover, the inhibition is 2.23% in [7], 2.89% in [8], 5.75% in experiment [9] and 3.42% in experiment [10].

With `CN1CCN(C(=O)c2ccc(NC(=O)Nc3ccc(N(C)c4ccnc(Nc5ccc(CS(C)(=O)=O)cc5)n4)cc3)cc2)CC1`, the inhibition amounted to 10.7% in [1]; 2.45% in experiment [2]; 19.7% in [3]; 1.67% in experiment [4]; 18.1% in experiment [5]; 12.8% in [6]. Further, the inhibition is 52.3% in experiment [7], 45.6% in experiment [8], 77.4% in experiment [9] and 5.5% in experiment [10].

In the case of `O=C(Nc1ccc(Oc2ccc3[nH]c(NC(=O)c4ccco4)nc3c2)cc1)Nc1cc(C(F)(F)F)ccc1F`, the inhibition was found to be 5.81% in [1]; 14% in experiment [2]; 65.7% in experiment [3]; 9.31% in [4]; 60.5% in experiment [5]; 0.43% in experiment [6]. Moreover, the inhibition was 14.1% in [7], 3.13% in experiment [8], 42.9% in experiment [9] and 49.9% in experiment [10].

Consider `COc1ccc2ncnc(Nc3ccc(OCc4ccccc4)cc3)c2c1`, for which the inhibition was -0.07% in experiment [1]; 2.3% in [2]; 6.36% in [3]; 1.2% in experiment [4]; 4.75% in experiment [5]; 2.16% in [6]. The inhibition in experiment [7] was 12.9%; in experiment [8] it was -2.88%; in experiment [9], 2.39%; in experiment [10], 1.31%.

Regarding `[O-][S+]1CCN(Cc2ccc(-c3ccc4ncnc(Nc5ccc(OCc6ccccc6)c(Cl)c5)c4c3)o2)CC1`, the inhibition in experiment [1] is 7.75%; in experiment [2] it was 1.18%; in experiment [3] it was 6.07%; in experiment [4], -1.3%; in [5], 3.42%; in experiment [6] it was 7.08%. Besides, the inhibition in experiment [7] turned out to be 48.2%; in [8], 3.11%; in experiment [9], 5.04%; in experiment [10], 1.43%.

For `CC(C)c1ccc(Nc2nccc(-c3cnn4ncccc34)n2)cc1`, the inhibition in [1] worked out at 10.6%; in experiment [2], 4.07%; in [3] it was 7.45%; in experiment [4], 2.28%; in experiment [5], 4.7%; in [6], 1.42%. Besides, the inhibition came out at 7.98% in experiment [7], 4.89% in [8], 13.5% in experiment [9] and 3.14% in experiment [10].

Take `Cc1cc(Cl)cc2c1NC(=O)C2=NNc1ccc(S(N)(=O)=O)cc1`: the inhibition in experiment [1] was 2.25%; in [2], 3.74%; in experiment [3] it was 4.11%; in [4] it was 2.32%; in experiment [5] it was 4.84%; in [6], 0.38%. Also, the inhibition was 0.48% in experiment [7], -0.26% in [8], 5.08% in [9] and 2.21% in experiment [10].

In the case of `CCOc1nccc2c1nc(-c1nonc1N)n2CC`, the inhibition was 2.99% in experiment [1]; 3.8% in [2]; 6.05% in experiment [3]; 2.33% in [4]; 4.84% in [5]; 3.54% in [6]. The inhibition in [7] amounted to 6.08%; in [8] it was 4.49%; in experiment [9], 11.2%; in experiment [10], 3.26%.

On to `NS(=O)(=O)c1cccc(Nc2cc(-c3ccc(F)cc3)n[nH]2)c1`, for which the inhibition was determined as 4.08% in [1]; 5.86% in experiment [2]; 10.7% in experiment [3]; 3.31% in [4]; 8.61% in experiment [5]; 1.94% in experiment [6]. Besides, the inhibition came to 2.95% in experiment [7], 9.61% in experiment [8], 4.41% in [9] and 3.78% in [10].

`COc1cccc(-n2nc(C)c3c(N/N=C(\C)c4ccncc4)ncnc32)c1`: the inhibition in experiment [1] was 1.76%; in experiment [2], 1.67%; in experiment [3], 2.24%; in [4], 2.02%; in experiment [5] it was 1.38%; in [6], 1.59%. Moreover, the inhibition was -0.09% in [7], -1.53% in experiment [8], -2.4% in [9] and 0.43% in [10].

As to `Nc1nccc(-c2c(-c3ccc(F)cc3)nn3cc(C(F)(F)F)ccc23)n1`, the inhibition was 2.62% in experiment [1]; 1.67% in experiment [2]; 2.06% in [3]; 1.33% in experiment [4]; 2.59% in experiment [5]; -0.89% in [6]. Also, the inhibition was 0.12% in experiment [7], 2.79% in experiment [8], 0.01% in [9] and -1.22% in experiment [10].

The values are drawn from ChEMBL document CHEMBL1961873, “Compounds: GSK PKIS; Assays: Nanosyn kinase panel” (2012).
